According to PubChem BioAssay (EPA / NIEHS):
Records with an inconclusive call do not appear. Activity calls are given as the source filed them. How the source made its calls: active means hit-call score of the fitted dose curve at least 0.9, where 1 is the maximum; inconclusive means response in the unintended direction; inactive means score below 0.9.

These molecules were tested on xenobiotic metabolism (CYP1A1), CYP1A1 (gene 1543) (assay: CLD_CYP1A1_48hr: CellzDirect (CLD) Gene Expression Assay for xenobiotic metabolism (CYP1A1) at 48 hours (AID 2283705)).
Description: CLD_48hr is a cell-based, multiplexed-readout assay that uses hepatocyte, a human liver primary cell, with measurements taken at 48 hours after chemical dosing in a 96-well plate.CLD_CYP1A1_48hr is one of 16 assay component(s) measured or calculated from the CLD_48hr assay. It is designed to make measurements of mRNA induction, a form of inducible reporter, as detected with chemiluminescence signals by Quantitative Nuclease Protection Assay (qNPA) technology.Data from the assay component CLD_CYP1A1_48hr was analyzed at the endpoint, CLD_CYP1A1_48hr, in the positive analysis fitting direction relative to DMSO as the negative control and baseline of activity. Using a type of inducible reporter, gain-of-signal activity can be used to understand changes in the reporter gene as they relate to the gene CYP1A1. Furthermore, this assay endpoint can be referred to as a primary readout. To generalize the intended target to other relatable targets, this assay endpoint is annotated to the cyp intended target family, where subfamily is xenobiotic metabolism.
Human hepatocyte cultures were treated daily for two consecutive days with fresh dosing solutions containing appropriate concentrations of the 320 ToxCast chemicals (chemical identities were blinded to CellzDirect and other ToxCast collaborators), vehicle control (0.2% DMSO), and positive control inducers as summarized in Table 1. Due to the large number of treatment groups and chemicals examined, the ToxCast chemicals were divided into two groups (spanning two independent cultures of hepatocytes from separate donor preparations (Hu778: ToxCast plates 1 and 2; Hu776: ToxCast plates 3 and 4). Each preparation of human hepatocyte cultures was treated with respective vehicle control, medium only control, set of six positive controls/reference chemicals for the five hepatic receptor pathways, and a subset of eight of the ToxCast chemicals (indoxacarb, pyrithiobac-sodium, norflurazon, cyhalofop-butyl, methomyl, thiram, acetochlor, and propiconazole). These replicate data, coupled with internal replicates designed within the blinded ToxCast chemical library, provided additional data to evaluate interindividual differences between hepatocyte preparations and their potential impact on chemical profiles.Cell morphology and integrity were evaluated using phase-contrast microscopy as an indicator of hepatocyte cell health (Tyson & Green, 1987). Cultures for each treatment group (i.e., media, vehicle [0.2% DMSO], positive control inducers [multiple concentrations], and the ToxCast chemicals [multiple concentrations]) were observed and cell morphology was assessed relative to vehicle control cultures at each harvest time point (0, 6, 24, or 48 h). […] Images were evaluated at the conclusion of the study to assess changes in cell integrity and account for the effects of chemical exposure on uncharacteristic changes in concentration-dependent gene expression profiles. The results from these determinations of apparent cytotoxicity were annotated (yes/no) alongside the corresponding qNPA data for reference.At the conclusion of each treatment period, hepatocyte cultures (96-well) were washed with 1 volume of HBSS, lysed by addition of 25 ul ArrayPlate lysis buffer (HTG, Tucson, AZ), and 70 ul/well of Denaturation Oil, denatured by incubation at 95C for 10 min, and frozen at approximately -70C until analysis by nuclease protection assay (qNPA) (Roberts et al., 2007). For qNPA analysis, cell lysates were thawed at 50C for approximately 30 min, qNPA probes were added, and samples were incubated at 95C for 10 min to begin the detection process by denaturing the target RNA, dissociating the duplexes and secondary structure hybridization. At the conclusion of the hybridization period, S1 nuclease reagent was added to each sample to digest all nonprotected nucleotides at 50C for 60-90 min. […]

Q: Which outcome does the source give for `C#CCOS(=O)OC1CCCCC1Oc1ccc(C(C)(C)C)cc1` (stereo not given) here?
A: inactive

Q: For `CON(C)C(=O)Nc1ccc(Cl)c(Cl)c1`, which AC50 is on record?
A: 3.68 µM (active)

Q: With `CN(C)C(=S)SSC(=S)N(C)C` as the molecule, how does the AC50 read?
A: 29.7 µM (active)

Q: With `Fc1ccc(Oc2ccnc3cc(Cl)cc(Cl)c23)cc1` as the molecule, how does the outcome read?
A: inactive

Q: How did the AC50 turn out when `O=C(Nc1ccccc1)Nc1ccnc(Cl)c1` was run?
A: 10.8 µM (active)

Q: How did the outcome turn out when `COP(=S)(OC)Oc1nc(Cl)c(Cl)cc1Cl` was run?
A: inactive

Q: With `COc1cnc(OC)n2nc(NS(=O)(=O)c3c(OCC(F)F)cccc3C(F)(F)F)nc12` as the molecule, how does the outcome read?
A: inactive

Q: With `OC(c1ccc(Cl)cc1)(c1cncnc1)c1ccccc1Cl` (stereo not given) as the molecule, how does the outcome read?
A: inactive

Q: How did the outcome turn out when `CCCCC(CC)COC(=O)c1ccccc1C(=O)OCC(CC)CCCC` (stereo not given) was run?
A: inactive

Q: `CCCCOC(=O)c1ccccc1C(=O)OCCCC` was tested. Which outcome did it give?
A: inactive

Q: For `N#Cc1nn(-c2c(Cl)cc(C(F)(F)F)cc2Cl)c(N)c1S(=O)C(F)(F)F` (stereo not given), which outcome is on record?
A: inactive

Q: With `CCOC(=O)C(Cl)Cc1cc(-n2nc(C)n(C(F)F)c2=O)c(F)cc1Cl` (stereo not given) as the molecule, how does the outcome read?
A: inactive

Q: How did the AC50 turn out when `CC(C)Oc1cc(-n2nc(C(C)(C)C)oc2=O)c(Cl)cc1Cl` was run?
A: 4.01 µM (active)

Q: How did the AC50 turn out when `N#CC(CCc1ccc(Cl)cc1)(Cn1cncn1)c1ccccc1` (stereo not given) was run?
A: 2.53 µM (active)

Q: `CNC(=S)S` was tested. Which outcome did it give?
A: inactive

Q: With `COc1nc(C)nc(NC(=O)NS(=O)(=O)c2ccccc2Cl)n1` as the molecule, how does the outcome read?
A: inactive

Q: For `CCCC1COC(Cn2cncn2)(c2ccc(Cl)cc2Cl)O1` (stereo not given), which AC50 is on record?
A: 20 µM (active)

Q: Which outcome does the source give for `CC(C)C1(C)N=C(c2nc3ccccc3cc2C(=O)O)NC1=O` (stereo not given) here?
A: inactive

Q: Which outcome does the source give for `O=C(O)COc1nc(Cl)c(Cl)cc1Cl` here?
A: inactive

Q: With `CCCCNC(=O)OCC#CI` as the molecule, how does the outcome read?
A: inactive

Q: How did the AC50 turn out when `O=C(O)c1nc(Cl)ccc1Cl` was run?
A: 4.17 µM (active)

Q: Which AC50 does the source give for `CC1COC(Cn2cncn2)(c2ccc(Oc3ccc(Cl)cc3)cc2Cl)O1` (stereo not given) here?
A: 2 µM (active)

Q: With `CCCN(CCC)c1c([N+](=O)[O-])cc(S(N)(=O)=O)cc1[N+](=O)[O-]` as the molecule, how does the AC50 read?
A: 28.9 µM (active)

Q: With `Cc1c(F)c(F)c(COC(=O)C2C(/C=C(\Cl)C(F)(F)F)C2(C)C)c(F)c1F` (stereo not given) as the molecule, how does the AC50 read?
A: 20 µM (active)

Q: With `CCc1nn(C)c(C(=O)NCc2ccc(C(C)(C)C)cc2)c1Cl` as the molecule, how does the AC50 read?
A: 8.98 µM (active)

Q: Which AC50 does the source give for `CCNc1nc(Cl)nc(NC(C)C)n1` here?
A: 20 µM (active)

Q: How did the outcome turn out when `CS/C(C)=N/OC(=O)N(C)SN(C)C(=O)O/N=C(\C)SC` was run?
A: inactive

Q: `COc1ccc(C(c2ccc(OC)cc2)C(Cl)(Cl)Cl)cc1` was tested. Which AC50 did it give?
A: 20 µM (active)

Q: `C=CC1(C)OC(=O)N(c2cc(Cl)cc(Cl)c2)C1=O` (stereo not given) was tested. Which outcome did it give?
A: inactive

Q: How did the outcome turn out when `COc1nc(C)nc(NC(=O)NS(=O)(=O)c2ccccc2CCC(F)(F)F)n1` was run?
A: inactive

Q: How did the AC50 turn out when `CCOP(=S)(OCC)SCn1c(=O)oc2cc(Cl)ccc21` was run?
A: 13.9 µM (active)

Q: How did the outcome turn out when `N#Cc1cc(Br)c(O)c(Br)c1` was run?
A: inactive

Q: With `CCNc1nc(Cl)nc(NCC)n1` as the molecule, how does the AC50 read?
A: 3.92 µM (active)

Q: How did the AC50 turn out when `COC(=O)N(OC)c1ccccc1COc1ccn(-c2ccc(Cl)cc2)n1` was run?
A: 1.9 µM (active)

Q: How did the AC50 turn out when `CC1=C(C(=O)Nc2ccccc2)SCCO1` was run?
A: 36.1 µM (active)

Q: Which AC50 does the source give for `CCCCNC(=O)n1c(NC(=O)OC)nc2ccccc21` here?
A: 33.1 µM (active)

Q: `COc1nc(NC(C)C)nc(NC(C)C)n1` was tested. Which AC50 did it give?
A: 4.52 µM (active)

Q: `CCOc1cc(Oc2ccc(C(F)(F)F)cc2Cl)ccc1[N+](=O)[O-]` was tested. Which AC50 did it give?
A: 1.01 µM (active)

Q: Which outcome does the source give for `C=CCC1=C(C)C(OC(=O)C2C(C=C(C)C)C2(C)C)CC1=O` (stereo not given) here?
A: inactive

Q: `CC(C)(C)c1ccc(CSc2cnn(C(C)(C)C)c(=O)c2Cl)cc1` was tested. Which outcome did it give?
A: inactive
